Entries with a potency or affinity are not part of this list. Unmarked numbers belong to inactive results.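 Rule for the calls: active = cell-killing curve whose half-maximal dose falls at or below double the top accepted dose; inconclusive = flat fit with drops of 30 to 70%, or poor fit; inactive = the rest, including signal rises.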
experiment: NIH3T3 fibroblast cytotoxicity, dose response, cytotoxicity control for PglD inhibitor project, cell-based, CellTiter-Glo luminescence, dry powder (AID 652044); settings: NIH3T3 viability, CellTiter-Glo ATP luminescence, 48 h; series mostly up to 26 µM; activity change, negative = cytotoxic: at the top concentration

SMILES	activity change, negative = cytotoxic
O=C(C[C@@H]1CC[C@@H]2[C@H](COC[C@@H](O)CN2Cc2ccc(F)cc2)O1)N1CCc2ccccc2C1	6.57%
Cc1noc(C)c1NC(=O)Nc1cccc2c1O[C@H](CN(C)C(=O)Nc1cccc3ccccc13)[C@@H](C)CN([C@H](C)CO)C2=O	0.326%
O=C(C[C@@H]1C[C@@H]2c3cc(NC(=O)NC4CCCCC4)ccc3O[C@@H]2[C@@H](CO)O1)NCc1cccnc1	2.95%
CO[C@H]1CN(C)C(=O)c2cc(NC(C)=O)ccc2OC[C@@H](C)NC[C@@H]1C	5.85%
COCC#Cc1cnc2c(c1)C(=O)N([C@@H](C)CO)C[C@H](C)[C@@H](CN(C)C(=O)C1CCC1)O2	-10.5%
C/C=C/c1cnc2c(c1)C(=O)N([C@@H](C)CO)C[C@H](C)[C@@H](CN(C)C(=O)c1cccnc1)O2	-12.1%
CC(=O)N[C@H]1CC[C@H](CC(=O)NCc2ccc(Cl)cc2)O[C@H]1CO	-2.34%
C[C@H]1CN([C@@H](C)CO)C(=O)c2cccc(NC(=O)Nc3ccccc3)c2O[C@H]1CN(C)C	-4.25%
CO[C@@H]1CN(C)C(=O)c2ccc(NS(C)(=O)=O)cc2OC[C@@H](C)N(C(=O)C2CCOCC2)C[C@H]1C	8.99% [at 23.5 µM]
O=C(N[C@H]1C=C[C@@H](CC(=O)N2CCCCC2)O[C@H]1CO)c1ccc2c(c1)OCO2	-2.65%
CC=Cc1ccc2n(c1=O)C[C@@H]1[C@@H](CO)[C@H](C(=O)NCCOC)[C@H]2N1Cc1nccs1 (mixture of isomers)	7.23%
CCC(=O)Nc1ccc2c(c1)OC[C@@H](C)N(Cc1ccccn1)C[C@@H](C)[C@H](OC)CN(C)C2=O	6.56%
